Rows were chosen to be rich in hits. Some 2.3% of all compounds tested hit in one or more screens of this group.
CHO-K1 Ca PAM: counter-screen for M1 PAMs: effect in parental CHO-K1 cells; ATP EC20, Fluo-8 calcium fluorescence; 0% at ATP EC20, 100% at ATP max; activation, % at 3 µM; 0.02% of 360,000 active;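 active = activation above the run cutoff, the mean activation of all test compounds plus 3 SD, cut at about 40% in these data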;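 also: peak over basal fluorescence ratio in a 140 s read after ATP addition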
CHRM1 antagonist: antagonists of human M1 muscarinic receptor; AID 588852; P11229; CHO-K1 hM1, Fluo-8 calcium fluorescence, ACh EC80 antagonist; inhibition, % at 3 µM; 1.3% of 360,000 active;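 active = percent inhibition above its own plate's cutoff, namely the mean of that plate's compound wells plus 3 SD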;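 also: peak over basal fluorescence ratio during 140 s after agonist addition; 0% = ACh EC80 plus DMSO and 100% = DMSO alone without agonist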
Target sequence (P11229 whole entry, looked up): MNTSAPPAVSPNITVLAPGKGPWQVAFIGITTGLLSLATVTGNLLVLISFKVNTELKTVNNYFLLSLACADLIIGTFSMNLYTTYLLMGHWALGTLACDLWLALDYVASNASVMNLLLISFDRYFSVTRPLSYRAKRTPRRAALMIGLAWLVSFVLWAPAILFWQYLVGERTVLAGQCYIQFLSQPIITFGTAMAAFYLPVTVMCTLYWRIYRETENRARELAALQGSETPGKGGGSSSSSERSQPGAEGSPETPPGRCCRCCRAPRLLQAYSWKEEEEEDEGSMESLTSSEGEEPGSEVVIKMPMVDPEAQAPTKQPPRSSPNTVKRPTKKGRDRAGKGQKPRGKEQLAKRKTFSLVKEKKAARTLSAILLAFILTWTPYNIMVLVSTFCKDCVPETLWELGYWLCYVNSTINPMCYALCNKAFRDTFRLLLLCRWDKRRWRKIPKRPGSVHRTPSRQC
CHO-K1 Ca ag: counter-screen for M1 agonists: effect in parental CHO-K1 cells. Fluo-8 calcium fluorescence; scaled to maximal ATP response, vehicle zero. activation, % at 3 µM. 0.48% of 360,000 active; in the data active = activation above about 15%;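 also: untransfected CHO-K1 host cells lacking M1 receptor as counterscreen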
M1 PAM: positive allosteric modulators of human M1 muscarinic receptor | P11229 | activation, % at 3 µM | 0.088% of 360,000 active | CHO-K1 hM1, Fluo-8 calcium fluorescence, ACh EC20; 0% = ACh EC20, 100% = maximal ACh; in the data active = activation above about 19%, passing the limit was not always enough
CHRM1 agonist: agonists of human M1 muscarinic receptor | P11229 | AID 588814 | CHO-K1 hM1, Fluo-8 calcium fluorescence, agonist mode; 0% DMSO, 100% acetylcholine EC100 | activation, % at 3 µM | 0.33% of 360,000 active;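 active = activation above the run's mean compound activation plus 3 SD, cut at about 16% in these data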;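 also: peak over basal fluorescence ratio within a 140 s kinetic read after compound addition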
CHO-K1 Ca antag: counter-screen for M1 antagonists: effect in parental CHO-K1 cells | ATP-induced calcium, Fluo-8 fluorescence | inhibition, % at 3 µM | 0.6% of 360,000 active | AID 602250;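 active = inhibition above a per-plate cutoff, the plate's mean sample inhibition plus 3 SD, cut at about 24% in these data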;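 also: 0% = DMSO plus EC80 ATP and 100% = DMSO alone without ATP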
An asterisk follows results filed as active; . = no result shown.

SMILES	CHO-K1 Ca PAM	CHRM1 antagonist	CHO-K1 Ca ag	M1 PAM	CHRM1 agonist	CHO-K1 Ca antag
CCOc1ccc(-c2c(C(=O)N/N=C/c3ccc(O)cc3)nnn2-c2nonc2N)cc1	19.2	-3.8	0.9	10.1	-0.4	-3.1
Cc1cc(C)n(-c2nc3c(c(=O)[nH]c(=O)n3C)n2Cc2ccccc2)n1	-5.2	-3.2	-0.2	1.4	-3.4	25.1*
CCOc1ccccc1N1CCN(C(=O)c2cc(S(=O)(=O)N3CCCCC3)ccc2C)CC1	-14.7	30.9*	6.3	-15.7	-2.3	5.4
Cn1c(CCN2CCN(c3ccc(F)cc3)CC2)nc2cc(NC(=O)c3ccco3)ccc21	-4.4	27.4*	0.1	-20.9	-7.2	15.8
Cc1c2cnn(-c3ccccc3)c(=O)c2c(C)n1CCCC(=O)N1CCN(C2CCCCC2)CC1	16.1	29.5	0.7	-11.1	37.6*	-11.6
O=C(NCC1CCCO1)c1cc(-c2ccc(F)cc2)no1 (stereo unspecified)	-20.1	-5.3	1.8	3.4	-1.5	-12.4
CC(CC(=O)N1CCN(c2cccc(Cl)c2)CC1)S(=O)(=O)c1ccc2c(c1)NC(=O)CO2 (stereo unspecified)	-15.3	65.6*	2.8	-21.2	3.8	0.5
COc1ccc2[nH]c(=O)c(CN(CCO)S(=O)(=O)c3c(C)ccc4nsnc34)cc2c1	-8.3	3.5	1.2	0.7	-1.2	28.9*
CC(C)Cn1c(=O)c(C(=O)Nc2ccncc2)c(O)c2ccccc21	19.2	98.8*	-0.2	-23.5	-6.9	-7.8
Cc1cc(CN(C)C(=O)c2cc(COc3ccc4ncccc4c3)on2)on1	3.4	18.8	13.0	-9.2	3.2	8.8
CCCN1C2CCCC1CC(NC(=O)c1ccccc1F)C2 (stereo unspecified)	-8.0	9.6	0.0	-7.0	-5.1	16.8
C=C(c1ccccc1O)n1ccnc1	18.4	-8.6	1.5	8.6	-2.8	-8.3
O=C1C(=O)N(CCN2CCOCC2)C(c2ccccc2F)/C1=C(\O)c1ccc(S(=O)(=O)N2CCOCC2)cc1 (stereo unspecified)	-6.2	-7.6	0.5	8.7	-3.3	-2.8
ClCCn1c(CCl)nc2ccc(Cl)cc21	-5.2	-9.0	0.1	4.3	-8.1	1.8
Cc1c(C(=O)NCc2ccc([N+](=O)[O-])cc2)sc(=O)n1Cc1ccc(-c2ccccc2)cc1	18.1	-6.3	0.3	9.0	3.7	0.0
CCc1cccc(NC(=O)CCNS(=O)(=O)c2ccc3c(c2)oc(=O)n3C)c1	16.0	-6.9	1.6	5.0	-4.0	-15.6
C(#Cc1ccccc1)C[N+]1(CC#Cc2ccccc2)CCCC1	11.1	39.3*	0.1	-22.6	-9.5	-7.6
O=[N+]([O-])c1ccc2c(c1)C(N1CCN(CCO)CC1)Cc1ccc(F)cc1S2 (stereo unspecified)	-0.6	4.9	1.7	-3.8	-10.5	2.8
CC(OC(=O)CCCOc1ccccc1)C(=O)NC(N)=O (stereo unspecified)	-5.4	4.7	0.1	-5.6	-2.2	28.4*
OC1(c2ccc(OC(F)F)cc2)CSC(=Nc2cccnc2)N1C1CC1 (stereo unspecified)	3.4	21.4*	7.7	-16.2	1.2	12.2
N#CC1(CCCN2CCCCC2)c2ccccc2CCc2ccccc21	15.8	67.7*	2.0	-24.6	-5.1	-13.7
Cc1ccc(OCC(=O)Nc2ccc(S(=O)(=O)N3CCOCC3)cc2)c([N+](=O)[O-])n1	13.2	-0.9	1.3	-0.3	-7.8	-7.4
Cc1ccc(S(=O)(=O)N2CCOC2CNC(=O)C(=O)NCC(C)C)cc1 (stereo unspecified)	1.1	-28.8	0.8	24.4*	3.0	-10.9
Cc1c(NC(=O)c2cc(CC(C)C)on2)c(=O)n(-c2ccccc2)n1C	16.6	-24.2	-0.1	10.9	-12.5	1.6
COc1ccc(C2(C)NC(=O)N(CC(=O)N3CCc4ccccc43)C2=O)cc1OC (stereo unspecified)	7.7	1.0	-0.5	2.5	-3.0	-14.7
SMILES	CHO-K1 Ca PAM	CHRM1 antagonist	CHO-K1 Ca ag	M1 PAM	CHRM1 agonist	CHO-K1 Ca antag
CCOC(=O)Cc1c(-c2cccc(Br)c2)nc2c3ccccc3ccn12	-7.8	.	0.8	.	.	15.5
CC(C)N1CC(=O)N2CSCC2C1=O (stereo unspecified)	-13.3	.	0.3	.	.	-8.9
COc1ccc(S(=O)(=O)n2c(N)nc3ccccc32)cc1	-8.9	99.8*	0.8	-33.6	-10.2	0.0
Cc1ccc(C(=O)N2CCN=C2SCc2ccc([N+](=O)[O-])cc2)cc1C	-11.9	35.9*	0.1	-22.0	-7.7	3.9
CC1=C(C(=O)OC2CCCCCC2)C(c2ccc(C)o2)C2=C(CCCC2=O)N1 (stereo unspecified)	-3.3	-5.2	0.3	10.5	6.1	12.9
NCCc1nnc(SCc2ccc(F)cc2)o1	15.3	1.1	0.9	7.8	-4.6	-3.9
CCOC(=O)Nc1ccc2c(c1)N(C(=O)CN(C)C)c1ccccc1S2	27.2	7.3	1.0	-14.6	-8.4	-6.5
COc1ccc(OC)c(S(=O)(=O)NCC(c2ccco2)N2CCc3ccccc32)c1 (stereo unspecified)	5.0	-24.2	-0.5	24.4*	1.9	-17.7
CCCCNC(=O)Cc1coc2ccc3ccccc3c12	-3.8	1.4	-0.2	10.0	-1.1	27.3*
O=C(C[n+]1cc(-c2ccc(Cl)cc2)n2c1CCC2)N1c2ccccc2Sc2ccccc21	-3.3	97.3*	-0.4	-25.8	-8.0	3.5
Cc1cccc(C)c1-n1nnnc1-c1nc2cc3ccccc3cc2[nH]c1=O	1.8	.	4.1	.	.	3.4
Nc1ccc(NC(=O)c2ccccc2)c2c1C(=O)c1ccccc1C2=O	-9.5	8.7	-0.1	-1.8	-3.8	26.0*
Cn1c(=O)c2c(ncn2CC(=O)Nc2ccc(N3CCOCC3)cc2)n(C)c1=O	-27.6	1.3	-0.2	2.0	-0.2	25.0*
CN(C)CCO[C@@H](c1ccc(Cl)cc1)c1ccccn1	-20.9	43.9*	0.0	-26.6	-8.8	3.6
CC1(C(=O)Nc2ccc3[nH]ncc3c2)CCN1C(=O)Cc1ccc(-c2ccccc2)cc1 (stereo unspecified)	-6.7	28.0*	12.9	-14.0	7.3	10.9
OC(c1cc(-c2ccc(C(F)(F)F)cc2)nc(C(F)(F)F)c1)C1CCCCN1 (stereo unspecified)	14.7	5.8	17.6*	14.7	16.3*	14.1
CCCCCOC(=O)C1=C(C)Nc2ncnn2C1c1cccs1 (stereo unspecified)	2.5	26.9*	4.5	-9.4	-3.2	21.1

Bioassay records (PubChem)
